The nature of experiment [1]: NCI Yeast Anticancer Drug Screen. Data for the rad50 strain (AID 155).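 Also: 0% = growth of vehicle-only cultures of the same strain.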 The note with it: S. cerevisiae rad50 strain growth inhibition, active compounds read high. The essentials: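 Growth of the mutant yeast was measured after compound exposure and referenced to vehicle-treated cultures.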
Experiment [2] in a line: NCI Yeast Anticancer Drug Screen. Data for the mec2-1 strain (AID 157). The conditions noted are these: S. cerevisiae mec2-1 strain, active compounds read high. The essentials:
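Growth inhibition is read against vehicle-treated controls after compound exposure of the mec2-1 yeast strain, which is defective in DNA damage repair or cell cycle control.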

Experiment [3] in a line: NCI Yeast Anticancer Drug Screen. Data for the sgs1 mgt1 strain (AID 161).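 Also: 0% = growth of cultures given vehicle only.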 The conditions noted are these: S. cerevisiae sgs1 mgt1 strain, active compounds read high. The method in brief:
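This yeast growth screen uses a strain with defined DNA-repair lesions; compound-treated growth is compared with vehicle-treated growth.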

A short description of experiment [4]: NCI Yeast Anticancer Drug Screen. Data for the cln2 rad14 strain (AID 165).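 Also: 0% = growth equal to vehicle treated cultures.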 The note with it: S. cerevisiae cln2 rad14 strain, active compounds read high. The method in brief: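 Growth inhibition, relative to vehicle-treated controls, is the read-out. The test organism is a yeast strain with defined genetic alterations, cln2 rad14.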
A short description of experiment [5]: NCI Yeast Anticancer Drug Screen. Data for the bub3 strain (AID 167). The conditions noted are these: S. cerevisiae bub3 mutant strain, active compounds read high. The method in brief:
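Whole-cell yeast assay. The mutant strain was incubated with compounds, and growth inhibition was determined by comparison with vehicle-treated cells.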

Experiment [6] is described as follows: NCI Yeast Anticancer Drug Screen. Data for the mlh1 rad18 strain (AID 175). The note with it: S. cerevisiae mlh1 rad18 strain growth inhibition, active compounds read high. The essentials: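 Cells of a genetically altered yeast strain, deficient in DNA damage repair, were treated with compound. Their growth was then compared with that of vehicle-treated cultures to give inhibition.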

[7] abbreviates: at 5.0 µM (retest, dose inferred, filed as 0.5).
Setting [8] is: at 50.0 µM (retest, dose inferred, filed as 5.0).

Compounds without any hit were thinned out: in the full panel of roughly 79,000, 15% have a hit. Unmarked numbers belong to inactive results. The source made the active and inactive calls. Rule as the data show it: active = growth inhibition above about 70%; inactive = the rest.

For `N#C[S-].[Nd+3].c1cnc2c(c1)ccc1cccnc12.c1cnc2c(c1)ccc1cccnc12.c1cnc2c(c1)ccc1cccnc12`, the growth inhibition was 91% (active) in experiment [1] (setting [7]); 99% (active) in experiment [1] (setting [8]); 93% (active) in experiment [1] (at 50.0 µM); 98% (active) in experiment [2] (setting [7]); 100% (active) in experiment [2] (setting [8]); 94.8% (active) in experiment [2] (at 50.0 µM). Also, the growth inhibition was 98% (active) in experiment [3] (setting [7]); 99% (active) in experiment [3] (setting [8]); 94.2% (active) in experiment [3] (at 50.0 µM); 93% (active) in experiment [4] (setting [7]); 98% (active) in experiment [4] (setting [8]); 93.7% (active) in experiment [4] (at 50.0 µM). For the same compound, the growth inhibition in experiment [5] (setting [7]) is 98% (active); in experiment [5] (setting [8]), 99% (active); in experiment [5] (at 50.0 µM), 93.2% (active); in experiment [6] (setting [7]), 98% (active); in experiment [6] (setting [8]), 99% (active); in experiment [6] (at 50.0 µM), 92.8% (active).

Consider `C[C@H](N)C(=O)N[C@@H]1[C@H]2C(=C(O)C[C@@H](O)[C@@H]2O)C(=O)O[C@]1(C)C(Cl)Cl`, for which the growth inhibition in experiment [1] (setting [7]) was 18%; in experiment [1] (setting [8]) it was 22%; in experiment [1] (at 50.0 µM) it was 17.1%; in experiment [2] (setting [7]), 7%; in experiment [2] (setting [8]), 26%; in experiment [2] (at 50.0 µM), 13.1%. Further, the growth inhibition in experiment [3] (setting [7]) is 12%; in experiment [3] (setting [8]) it was 25%; in experiment [3] (at 50.0 µM), 6.6%; in experiment [4] (setting [7]), 18%; in experiment [4] (setting [8]), 53%; in experiment [4] (at 50.0 µM) it was 44.9%. The growth inhibition is 7% in experiment [5] (setting [7]); 26% in experiment [5] (setting [8]); 30.9% in experiment [5] (at 50.0 µM); 6% in experiment [6] (setting [7]); 25% in experiment [6] (setting [8]); 27.4% in experiment [6] (at 50.0 µM).

As for `COC(=O)C1=C(C(=O)OC)[C]([Hg][CH3])(C(C)=O)N=N1` (configuration not stated), the growth inhibition in experiment [1] (setting [7]) is 99% (active); in experiment [1] (setting [8]), 99% (active); in experiment [1] (at 50.0 µM) it was 99.6% (active); in experiment [2] (setting [7]), 99% (active); in experiment [2] (setting [8]), 99% (active); in experiment [2] (at 50.0 µM), 99.5% (active). Further, the growth inhibition in experiment [3] (setting [7]) is 99% (active); in experiment [3] (setting [8]), 99% (active); in experiment [3] (at 50.0 µM), 99.8% (active); in experiment [4] (setting [7]), 99% (active); in experiment [4] (setting [8]), 99% (active); in experiment [4] (at 50.0 µM) it was 99.5% (active). The growth inhibition in experiment [5] (setting [7]) is 99% (active); in experiment [5] (setting [8]), 98% (active); in experiment [5] (at 50.0 µM), 99.2% (active); in experiment [6] (setting [7]), 99% (active); in experiment [6] (setting [8]) it was 99% (active); in experiment [6] (at 50.0 µM), 99.5% (active).

Take `CCCCCCCC/C=C\CCCCCCCCN1CC(C(=O)[O][Pb]([CH2]C)([CH2]C)[CH2]C)CC1=O` (configuration not stated): the growth inhibition in experiment [1] (setting [7]) was 7%; in experiment [1] (setting [8]) it was 77% (active); in experiment [1] (at 50.0 µM), 30.1%; in experiment [2] (setting [7]), 5%; in experiment [2] (setting [8]) it was 80% (active); in experiment [2] (at 50.0 µM), 28.8%. Besides, the growth inhibition was 10% in experiment [3] (setting [7]); 79% (active) in experiment [3] (setting [8]); 65.9% in experiment [3] (at 50.0 µM); 5% in experiment [4] (setting [7]); 66% in experiment [4] (setting [8]); 9.45% in experiment [4] (at 50.0 µM). Also, the growth inhibition is 4% in experiment [5] (setting [7]); 82% (active) in experiment [5] (setting [8]); 23.3% in experiment [5] (at 50.0 µM); 1% in experiment [6] (setting [7]); 72% (active) in experiment [6] (setting [8]); 65.7% in experiment [6] (at 50.0 µM).

As to `O=C1C=C(Cl)C(=O)C=C1Cl`, the growth inhibition in experiment [1] (setting [7]) is 17%; in experiment [1] (setting [8]) it was 99% (active); in experiment [1] (at 50.0 µM), 99.2% (active); in experiment [2] (setting [7]), 13%; in experiment [2] (setting [8]), 100% (active); in experiment [2] (at 50.0 µM), 99.5% (active). Moreover, the growth inhibition in experiment [3] (setting [7]) is 10%; in experiment [3] (setting [8]), 99% (active); in experiment [3] (at 50.0 µM) it was 99.5% (active); in experiment [4] (setting [7]), 5%; in experiment [4] (setting [8]) it was 91% (active); in experiment [4] (at 50.0 µM), 86.7% (active). For the same compound, the growth inhibition in experiment [5] (setting [7]) was 5%; in experiment [5] (setting [8]), 99% (active); in experiment [5] (at 50.0 µM) it was 99.3% (active); in experiment [6] (setting [7]) it was 11%; in experiment [6] (setting [8]) it was 99% (active); in experiment [6] (at 50.0 µM) it was 99.3% (active).

Turning to `c1ccc([CH2][Pb]([c]2ccccc2)([c]2ccccc2)[c]2ccccc2)cc1`, the growth inhibition in experiment [1] (setting [7]) was 96% (active); in experiment [1] (setting [8]), 96% (active); in experiment [1] (at 50.0 µM) it was 97.2% (active); in experiment [2] (setting [7]), 97% (active); in experiment [2] (setting [8]) it was 99% (active); in experiment [2] (at 50.0 µM), 99.2% (active). Besides, the growth inhibition in experiment [3] (setting [7]) was 97% (active); in experiment [3] (setting [8]), 98% (active); in experiment [3] (at 50.0 µM), 98.7% (active); in experiment [4] (setting [7]) it was 95% (active); in experiment [4] (setting [8]), 95% (active); in experiment [4] (at 50.0 µM), 98.5% (active). Besides, the growth inhibition in experiment [5] (setting [7]) was 98% (active); in experiment [5] (setting [8]) it was 97% (active); in experiment [5] (at 50.0 µM), 99% (active); in experiment [6] (setting [7]), 97% (active); in experiment [6] (setting [8]), 97% (active); in experiment [6] (at 50.0 µM), 99.2% (active).

In the case of `O=C(OCc1ccccc1)C(C(Cl)c1ccccc1)N(Cc1ccccc1)Cc1ccccc1` (configuration not stated), the growth inhibition in experiment [1] (setting [7]) is -2%; in experiment [1] (setting [8]) it was 53%; in experiment [1] (at 50.0 µM) it was 90.8% (active); in experiment [2] (setting [7]), 3%; in experiment [2] (setting [8]), 65%; in experiment [2] (at 50.0 µM), 81.2% (active). Besides, the growth inhibition in experiment [3] (setting [7]) was -1%; in experiment [3] (setting [8]) it was 50%; in experiment [3] (at 50.0 µM), 85.5% (active); in experiment [4] (setting [7]), 1%; in experiment [4] (setting [8]), 53%; in experiment [4] (at 50.0 µM) it was 89.8% (active). In addition, the growth inhibition in experiment [5] (setting [7]) was -1%; in experiment [5] (setting [8]), 49%; in experiment [5] (at 50.0 µM) it was 67.7%; in experiment [6] (setting [7]), -1%; in experiment [6] (setting [8]) it was 56%; in experiment [6] (at 50.0 µM), 86.5% (active).

With `O=C1N[C@@H]2C(=C[C@H](O)[C@@H](O)[C@H]2O)c2cc3c(c(O)c21)OCO3`, the growth inhibition in experiment [1] (setting [7]) was 41%; in experiment [1] (setting [8]), 82% (active); in experiment [1] (at 50.0 µM) it was 3.8%; in experiment [2] (setting [7]) it was 41%; in experiment [2] (setting [8]), 82% (active); in experiment [2] (at 50.0 µM) it was -19%. The growth inhibition in experiment [3] (setting [7]) was 53%; in experiment [3] (setting [8]) it was 84% (active); in experiment [3] (at 50.0 µM), 18.1%; in experiment [4] (setting [7]), 60%; in experiment [4] (setting [8]) it was 83% (active); in experiment [4] (at 50.0 µM), 0.2%. Besides, the growth inhibition was 53% in experiment [5] (setting [7]); 78% (active) in experiment [5] (setting [8]); -3.1% in experiment [5] (at 50.0 µM); 41% in experiment [6] (setting [7]); 84% (active) in experiment [6] (setting [8]); 6.3% in experiment [6] (at 50.0 µM).

Take `COc1cc(C(c2c(O)c3ccccc3oc2=O)c2c(O)c3ccccc3oc2=O)cc(OC)c1O`: the growth inhibition in experiment [1] (setting [7]) was 4%; in experiment [1] (setting [8]) it was 20%; in experiment [1] (at 50.0 µM), 75% (active); in experiment [2] (setting [7]), -2%; in experiment [2] (setting [8]), 19%; in experiment [2] (at 50.0 µM) it was 44.3%. For the same compound, the growth inhibition in experiment [3] (setting [7]) was -2%; in experiment [3] (setting [8]) it was 12%; in experiment [3] (at 50.0 µM), 54.7%; in experiment [4] (setting [7]) it was 0%; in experiment [4] (setting [8]) it was 0%; in experiment [4] (at 50.0 µM), 70.8% (active). In addition, the growth inhibition is -5% in experiment [5] (setting [7]); -10% in experiment [5] (setting [8]); 50% in experiment [5] (at 50.0 µM); -7% in experiment [6] (setting [7]); 2% in experiment [6] (setting [8]); 90.6% (active) in experiment [6] (at 50.0 µM).

The values above are taken from PubChem BioAssay (NCI).
